# RecA intein inh – Mtb RecA intein splicing inhibitors, primary screen, biochemical, fluorescence, HTS; Protein RecA (Mycobacterium tuberculosis (strain ATCC 25618 / H37Rv)), P9WHJ3; cell-free RecA intein splicing; inhibition, % (no concentration beside the values); actives 0.75% (n = 290,000); in the data active = inhibition above about 30%;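 also: 0% = vehicle wells and 100% = reference inhibitor control wells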
# Target sequence (P9WHJ3 whole entry, looked up): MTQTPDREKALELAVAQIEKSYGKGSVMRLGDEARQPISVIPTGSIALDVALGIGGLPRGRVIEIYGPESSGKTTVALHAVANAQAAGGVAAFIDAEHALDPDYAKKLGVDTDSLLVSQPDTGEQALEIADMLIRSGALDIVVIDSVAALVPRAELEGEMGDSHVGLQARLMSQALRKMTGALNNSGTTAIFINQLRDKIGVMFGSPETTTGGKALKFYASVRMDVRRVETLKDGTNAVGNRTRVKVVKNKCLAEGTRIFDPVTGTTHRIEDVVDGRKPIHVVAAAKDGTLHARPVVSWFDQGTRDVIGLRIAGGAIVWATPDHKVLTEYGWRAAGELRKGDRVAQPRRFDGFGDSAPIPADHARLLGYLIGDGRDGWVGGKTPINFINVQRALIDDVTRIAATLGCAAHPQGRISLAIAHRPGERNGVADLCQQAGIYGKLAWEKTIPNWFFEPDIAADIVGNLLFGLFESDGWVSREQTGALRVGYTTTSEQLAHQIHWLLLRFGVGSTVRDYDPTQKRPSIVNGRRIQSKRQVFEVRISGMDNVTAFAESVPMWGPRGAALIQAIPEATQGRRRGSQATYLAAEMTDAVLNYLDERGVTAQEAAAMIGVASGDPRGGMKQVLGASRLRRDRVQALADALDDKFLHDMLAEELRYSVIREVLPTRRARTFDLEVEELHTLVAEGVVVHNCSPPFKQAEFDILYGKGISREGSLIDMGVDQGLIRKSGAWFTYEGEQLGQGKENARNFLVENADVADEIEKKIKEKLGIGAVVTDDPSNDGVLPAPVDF
# Mtb FBA inh – Mtb FBA enzyme inhibitors, primary screen, biochemical, fluorescence, strain H37Rv; Fructose-bisphosphate aldolase (Mycobacterium tuberculosis (strain ATCC 25618 / H37Rv)), …; purified M. tuberculosis FBA, fluorescence read-out; AID 588726, 2011; inhibition, % at 1 µM; actives 2.3% (n = 360,000);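 also: 0% = vehicle and 100% = reference inhibitor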
# GDH-TPI counter-1 – GDH-TPI coupling enzyme inhibitors, primary screen, artefact control for M. tuberculosis FBA inhibitor project, biochemical, absorbance, full deck; inhibition, % at 4.8 µM; AID 588335, 2011; GDH-TPI coupled enzyme counterscreen, NADH absorbance; actives 1.2% (n = 360,000); in the data active = inhibition above about 30%;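 also: 0% = DMSO wells and 100% = wells lacking the enzyme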
# BJeLR lethal – MLPCN primary cell-based screen for lethality selective to Ras in HRASV12 cells | actives 0.17% (n = 300,000) | inhibition, % (test concentration not listed) | BJeLR (HRASV12) viability, CellTiter-Glo ATP luminescence, 48 h; in the data active = inhibition above about 50%
# PrPC surface inh – inhibitors of human cell surface prion protein PrPC, primary screen, cell-based, TR-FRET; Major prion protein (Homo sapiens), P04156; TR-FRET read-out; inhibition, % at 13.8 µM; actives 0.43% (n = 370,000); AID 720596, 2013; in the data active = inhibition above about 24%; also: 0% = median of the test wells and 100% = reference compound wells
# Mtb FBA inh conf – M. tuberculosis aldolase blockers, biochemical, fluorescence, strain H37Rv, confirmation | purified M. tuberculosis FBA, fluorescence read-out | actives 78% (n = 5,600) | inhibition, % at 1 µM | shares compounds with Mtb FBA inh;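 also: 0% = vehicle wells and 100% = reference inhibitor wells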
# GDH-TPI counter-2 – GDH-TPI coupling enzyme inhibitors, artefact control for M. tuberculosis FBA inhibitor project, biochemical, fluorescence, high throughput; shares compounds with Mtb FBA inh; GDH-TPI coupled enzyme counterscreen; inhibition, % at 1 µM; actives 81% (n = 5,600); AID 652141, 2013; in the data active = inhibition above about 10%
# An asterisk follows results filed as active; . = no result given; + = active, no number. Hits are enriched below; roughly 4.2% of the tested compounds scored in any of these assays. Rule as the data show it, unless noted: active = inhibition above about 27%; inactive = the rest.
SMILES,RecA intein inh,Mtb FBA inh,GDH-TPI counter-1,BJeLR lethal,PrPC surface inh,Mtb FBA inh conf,GDH-TPI counter-2
CC(C)CCNC(=O)COc1ccc2c(c1)C(=O)CC(C)(C)O2,-6,50*,12,-6,6,+,+
CCC(C)(C)n1nnnc1CN(Cc1ccco1)Cc1cc2cc3c(cc2[nH]c1=O)OCO3,-10,35*,14,-13,.,90*,97*
CCC(C)NCC(=O)Nc1ccc(-c2nc3cc(NC(=O)CNC(C)CC)ccc3o2)cc1 (stereo unspecified),.,99*,21,.,-5,148*,110*
Oc1cccc2c(NC(=S)Nc3ccc(SC(F)F)cc3)cccc12,14,30*,4,-3,0,+,+
Cc1ccc(Cn2cc(CN3[C@H](Cc4ccccc4)COc4cc(Br)ccc4S3(=O)=O)nn2)cc1,.,.,.,.,-8,.,.
CCCc1cc(=O)n2[nH]cc(-c3ccc(Cl)cc3)c2n1,0,54*,9,12,3,-11,-11
CCO[C@@H]1c2c(ccc3ccc(=O)oc23)OC(C)(C)[C@@H]1O,.,57*,20,.,-1,56*,40*
C#CCOc1ccc(C2C3=C(CCCC3=O)N(CC(=O)O)C3=C2C(=O)CCC3)cc1Br,-451,91*,3,-13,-9,153*,131*
Cc1cc2nn(-c3ccc(Cl)cc3)nc2cc1N,21,41*,7,-7,4,111*,97*
CC(C)OC(=O)CSc1nc(C(C)C)nc2ccccc12,11,-3,-4,4,3,.,.
CC(=O)Oc1ccc(C(=O)Nc2cccc(-c3nnc(-c4ccco4)o3)c2)cc1,3,0,12,-11,4,.,.
Cc1cccc(-c2oc3ccc(-c4ccc5c(c4)OCO5)cc3c2/C=C/c2ccc(N)cc2)c1,-15,44*,21,-2,.,135*,120*
COc1ccccc1CNC(=O)c1oc2ccccc2c1C,1,1,-6,-5,-1,.,.
Cc1nc2ccccc2c(=O)n1N,0,3,-6,2,-2,.,.
CC(C)n1c(/C=C/c2ccccc2)nc2ccccc21,1,67*,34*,-20,-1,36*,20*
CN1C(=O)c2cc(NC(=O)C3CCCCC3)ccc2OC[C@H]2O[C@@H](CC(=O)NC3CCCC3)CC[C@H]21,.,.,.,.,-4,.,.
CCn1c2ccccc2c2cc(NC(=O)COC(=O)c3cc(F)cc(F)c3)ccc21,.,.,.,.,0,.,.
O=C(Nc1ccc(OC(F)(F)F)cc1)Nc1nc2ncccn2c1-c1ccc(C(F)(F)F)cc1,.,.,.,.,4,.,.
CCOc1ccc(S(=O)(=O)Nc2ccccc2C(=O)NCC2CCCO2)cc1 (stereo unspecified),-1,31*,-2,-2,-6,148*,108*
Cc1oc2cc(O)ccc2c(=O)c1Oc1ccccc1Br,1,96*,18,-6,1,6,-1
COC(=O)[C@]12C[C@H](CC(=O)N3CCOCC3)C(=O)N(Cc3ccco3)C1=C[C@H](C(C)C)O[C@@H]2C1CC1,.,.,.,.,7,.,.
CN(C)c1ccc(-c2ccnc3c2CC(C)(C(=O)NCC2CCOCC2)O3)cc1 (stereo unspecified),.,48*,15,.,0,114*,98*
Cc1cc(NC(=O)CCCC(=O)NCc2cccs2)no1,.,57*,-8,-5,-4,88*,62*
CCOCCCNC(=O)c1c(N)n(-c2ccc3c(c2)OCO3)c2nc3ccccc3nc12,-25,5,2,0,-4,.,.

# Screens as filed in PubChem BioAssay.
